High-throughput results (PubChem BioAssay)
Shown are actives, neighbours in structure and some others; about 6.9% of the full set was active somewhere.
Mdm2 MdmX PPI = inhibitors of human Mdm2-MdmX association, primary screen, cell-based, luminescence, split luciferase, SaOS-2, uHTS; Protein Mdm4 (Homo sapiens) + E3 ubiquitin-protein ligase Mdm2 (Homo sapiens), …; SaOS-2 split-luciferase Mdm2/MdmX complementation; inhibition, % at 8 µM; actives 3% (n = 330,000); AID 485346, 2010;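 active means inhibition of at least 50% at 8 µM in the primary screen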
Target sequence (O15151 whole entry, looked up): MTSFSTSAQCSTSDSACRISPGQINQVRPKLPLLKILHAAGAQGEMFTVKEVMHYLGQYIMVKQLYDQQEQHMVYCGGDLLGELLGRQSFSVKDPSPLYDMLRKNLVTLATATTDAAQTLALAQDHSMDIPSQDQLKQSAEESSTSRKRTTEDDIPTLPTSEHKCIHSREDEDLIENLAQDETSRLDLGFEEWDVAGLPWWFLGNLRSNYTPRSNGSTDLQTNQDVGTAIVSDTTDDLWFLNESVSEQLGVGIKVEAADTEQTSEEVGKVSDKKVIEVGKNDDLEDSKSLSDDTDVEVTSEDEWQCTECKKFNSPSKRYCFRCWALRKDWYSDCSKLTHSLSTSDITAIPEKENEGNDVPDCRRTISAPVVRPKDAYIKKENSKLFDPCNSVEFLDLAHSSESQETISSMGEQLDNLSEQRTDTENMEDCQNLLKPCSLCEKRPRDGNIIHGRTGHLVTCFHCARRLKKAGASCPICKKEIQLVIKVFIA
Target sequence (Q00987 whole entry, looked up): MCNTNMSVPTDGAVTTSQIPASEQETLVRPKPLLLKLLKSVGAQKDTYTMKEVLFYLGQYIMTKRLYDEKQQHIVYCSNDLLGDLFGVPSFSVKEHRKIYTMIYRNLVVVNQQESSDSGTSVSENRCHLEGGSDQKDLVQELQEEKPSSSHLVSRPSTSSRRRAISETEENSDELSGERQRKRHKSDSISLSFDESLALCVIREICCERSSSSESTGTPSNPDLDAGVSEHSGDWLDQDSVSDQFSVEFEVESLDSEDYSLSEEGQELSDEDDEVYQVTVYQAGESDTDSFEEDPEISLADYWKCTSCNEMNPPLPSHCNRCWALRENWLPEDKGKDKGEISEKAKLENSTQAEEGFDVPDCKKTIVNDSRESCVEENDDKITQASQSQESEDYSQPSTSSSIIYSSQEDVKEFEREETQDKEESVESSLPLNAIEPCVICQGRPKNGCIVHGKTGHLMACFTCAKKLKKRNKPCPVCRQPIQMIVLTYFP
MPTP inh = mitochondrial permeability transition pore inhibitors, primary screen, biochemical, isolated mouse mitochondria, absorbance. Ca2+ swelling absorbance, 30 min. inhibition, % at 10 µM. actives 1.4% (n = 360,000). AID 602449, 2012;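 active means inhibition of 50% or more, scaled per plate between neutral and stimulator controls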;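 further: 0% = DMSO wells given calcium and 100% = 1 mM EGTA wells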
Beta cell apopt = inhibitors of cytokine-induced beta cell apoptosis, primary screen, luminescence | INS-1E cytokine-induced death, ATP luminescence, 48 h; percent of positive-control rescue, neutral wells zero | protection from apoptosis, % (no concentration beside the values) | actives 0.8% (n = 300,000) | AID 435005, 2010;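 active means Every replicate reaches about 75%, or at least half do and their mean reaches it too, limit read from the data; inconclusive means At least half of replicates reach the limit but their mean does not; inactive means Under half of replicates reach the limit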;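 further: 0% = cytokine-treated negative control wells and 100% = positive control rescue; higher means more ATP so stronger rescue from cytokine killing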
GRIN3A LBD mod = binders of NR3A ligand-binding domain, primary screen, biophysical, differential scanning fluorimetry, uHTS; Glutamate receptor ionotropic, NMDA 3A (GRIN3A) ligand-binding domain; NR3A LBD differential scanning fluorimetry, Tm shift; 0% = protein alone, 100% = glycine-bound protein; Tm shift relative to glycine control, % at 25 µM; actives 2.5% (n = 340,000);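 active means melting temperature shift of at least 10% of the positive control shift, at one fixed dose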
SKKanGAS inh = S. pyogenes SKKanGAS growth inhibitors in kanamycin, primary screen, streptokinase expression inhibitor project, SKKanGAS strain, BacTiter-Glo luminescence. 6 h. inhibition, % at 7.5 µM. actives 1.3% (n = 300,000). AID 1662, 2009;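 active means mean replicate score, as percent of positive control median, at least 50; inconclusive means mean below 50 but one replicate at or above 50; inactive means mean and every replicate below 50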;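 further: strain carries kanamycin resistance gene driven by streptokinase promoter and grows in 40 µg/ml kanamycin; loss of luminescence reflects streptokinase promoter inhibition or plain growth inhibition; 0% = median of DMSO wells and 100% = positive control at its reference dose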
CSC inhib = cancer stem cell viability inhibitors, primary screen, luminescence. cancer stem cell-like cells viability. inhibition, % at 7.5 µM. actives 1.1% (n = 300,000); in the data active means inhibition above about 75%; inconclusive means no clear call, values can overlap the other calls; tested in HMLE shEcad cells
Mdm2-MdmX conf = Mdm2-MdmX complex disruptors, retested hits, confirmation, luminescence, single concentration. shares compounds with Mdm2 MdmX PPI. Mdm2-MdmX binding, luminescent assay. inhibition, % at 8 µM. actives 55% (n = 10,000). AID 489028, 2010; in the data active means inhibition above about 40%
Full FLuc ctr = full-length luciferase signal inhibition, confirmation, counter-screen for Mdm2/MdmX interaction inhibitor project, cell-based, single concentration, SaOS-2. shares compounds with Mdm2 MdmX PPI. SaOS-2 full-length luciferase counterscreen, luminescence. actives 77% (n = 6,200). inhibition, % at 8 µM;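 active means mean inhibition at 8 µM reaching about 37%, which flags the compound as non-specific, limit read from the data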;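 further: p53-null SaOS-2 cells with luciferase driven by a doxycycline-inducible promoter; compound on cells about two nights before reading with doxycycline added after day one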
MPTP counter = fluorescence retest of MPTP screen hits in isolated mitochondria, single concentration; shares compounds with MPTP inh; membrane potential, Rhodamine 123 fluorescence; inhibition, % at 10 µM; actives 78% (n = 5,000); AID 624504, 2012; in the data active means inhibition above about 22%;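 further: 0% = DMSO vehicle and 100% = positive control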
MPTP abs DR = mitochondrial permeability transition pore inhibitors, dose response, biochemical, absorbance, uHTS hits. isolated mitochondria swelling. actives 58% (n = 780). AID 651561, 2012. shares compounds with MPTP inh. IC50, µM; in the data active means IC50 below about 20 µM
MPTP counter DR = fluorescent counter-screen in isolated mitochondria, dose response, counter-screen for MPTP inhibitor project, biochemical, fluorescence, uHTS hits | shares compounds with MPTP inh | isolated mitochondria counterscreen, fluorescence read-out | IC50, µM | actives 49% (n = 780); in the data active means IC50 below about 80 µM
* = called active by the depositor; i = inactive; ? = inconclusive; · = no result shown.

SMILES	Mdm2 MdmX PPI	MPTP inh	Beta cell apopt	GRIN3A LBD mod	SKKanGAS inh	CSC inhib	Mdm2-MdmX conf	Full FLuc ctr	MPTP counter	others
Cc1cc(C(=O)OCC(=O)Nc2sc3c(c2C#N)CCC(C)C3)c2ccccc2n1 (centres undefined)	7	14	-3	3	27	6	·	·	·
O=C(Nc1ccc(Cl)c([N+](=O)[O-])c1)C(Sc1ccccc1)c1ccccc1 (centres undefined)	88*	105*	14	28*	23	-5	82*	24	80*
COc1ccc(-n2ncc3c2CC(C)(C)CC3NC(=O)C2=CC(=O)CC(C)(C)O2)cc1 (centres undefined)	-2	-1	1	0	-3	-6	·	·	·
CCN(CC)CCCN1C(=O)CSC1c1ccc([N+](=O)[O-])cc1 (centres undefined)	14	-2	-6	1	-14	3	·	·	·
Cc1cc(C)c2c(n1)sc1c(N3CCCCC3)ncnc12	5	0	8	1	1	15	·	·	·
COc1ccc(CCN2CCC(Nc3nc4ccccc4n3Cc3ccc(F)cc3)CC2)cc1	99*	83*	26	1	1	56	91*	47*	-14
Cc1nc2ccc(NC(=O)COc3ccccc3[N+](=O)[O-])cc2s1	-17	-2	6	1	-1	·	·	·	·
CC(C)Cn1c(N)c(C(=O)CSc2ccc3c(c2)OCCO3)c(=O)n(C)c1=O	52*	99*	94*	1	3	-5	55*	41*	86*
Clc1ccc(CSc2nnc(-c3ccccn3)n2Cc2cccs2)cc1Cl	·	-1	·	·	·	·	·	·	·
O=C(Nc1cccc([N+](=O)[O-])c1)c1cc2ccccc2cc1O	93*	96*	100*	27*	74*	89*	75*	31	60*
COc1ccc(-c2nc(-c3ccc4c(c3)OCO4)[nH]c2-c2ccc(OC)cc2)cc1	67*	69*	33	-5	55*	·	25	·	69*
CCOC(=O)c1c(C)n(C)c2cc(-c3ccc(C)cc3)c(O)cc12	9	4	4	1	-4	10	·	·	·
O=C(N/N=C/c1cc(Br)cc(Br)c1O)c1cccc(S(=O)(=O)N2CCOCC2)c1	59*	69*	-11	-1	107*	20	60*	30	-5
O=C(Nc1ccc2c(c1)CCC2)c1ccc(F)cc1	-232	1	8	3	-4	12	·	·	·
O=C(O)CCCNC(=O)c1nn(Cc2ccccc2)c(=O)c2ccccc12	-16	1	-4	0	1	6	·	·	·
COc1cc(CNCCc2ccc(S(N)(=O)=O)cc2)ccc1OCc1ccc(Cl)cc1	54*	50*	23	-5	-3	29	40*	69*	7	MPTP abs DR=3.9*;MPTP counter DR=15*
O=C(N/N=C/c1cc(Br)cc(Cl)c1O)c1ccc2c(c1)OCO2	50*	55*	94*	11*	89*	59	59*	53*	66*
O=C1Nc2cc(C(=O)NCCN3CCCCCC3)ccc2S/C1=C\c1ccccc1	81*	76*	1	-7	1	-5	19	·	-17
Cc1nc(Cl)c(C(=O)NC(=O)Nc2cccc(C(F)(F)F)c2)c(C)c1[N+](=O)[O-]	57*	97*	38	3	16	·	17	·	89*
CCOC(=O)C1(C)CCCN(C(=O)c2ccc3ccccc3c2)C1 (centres undefined)	·	0	·	·	·	·	·	·	·
O=C(Nc1ccc(OCC(F)(F)C(F)F)c(C(F)(F)F)c1)c1ccccc1O	94*	106*	122*	33*	81*	1	92*	28	77*
CCCCCCCCCn1c2c(c(=N)c3c1CCC3)CCC2	95*	84*	109*	-4	21	56	93*	55*	92*
O=C(Nc1nc(-c2cc(Cl)sc2Cl)cs1)c1ccc(Br)s1	80*	104*	·	-2	6	39	7	·	5
Cc1cccc(N2CCN(C(=O)c3cc4c(=O)n(C)c5ccccc5c4n3C)CC2)c1C	35	-1	2	0	25	3	·	·	·
O=C(NC(NC(=S)Nc1cccc(Cl)c1)C(Cl)(Cl)Cl)OCc1ccccc1 (centres undefined)	92*	91*	19	29*	122*	116*	55*	53*	76*
SMILES	Mdm2 MdmX PPI	MPTP inh	Beta cell apopt	GRIN3A LBD mod	SKKanGAS inh	CSC inhib	Mdm2-MdmX conf	Full FLuc ctr	MPTP counter	others
CCN(CC)c1ccc(CNc2nc3ccccc3n2CCN2CCCCC2)cc1	89*	64*	88*	-3	-7	78*	48*	77*	96*
CCOc1ccccc1C(=O)OCC(=O)NCCNC(=O)COC(=O)c1ccccc1OCC	-5	-2	-14	0	-3	-9	·	·	·
O=C(O)CCC(C(=O)O)N1C(=O)C2C3CCC(C3)C2C1=O (centres undefined)	·	-1	·	·	·	·	·	·	·
COCCNC(=O)c1ccc(Cl)c(S(=O)(=O)Nc2cccc(C)c2C)c1	11	0	-2	4	-1	11	·	·	·
Cc1ccccc1NC(=O)c1cc(C(=O)c2cc(Cl)ccc2O)cn(-c2ccccc2C)c1=O	78*	90*	73	14*	25	9	71*	50*	75*
C[C@@H]1CN([C@H](C)CO)C(=O)CCCn2nncc2CO[C@H]1CN(C)C(=O)Nc1cccc2ccccc12	·	-2	·	·	·	·	·	·	·
CC(C)Nc1ccc(Nc2ccnc3cc4ccccc4cc23)cc1	95*	68*	125*	-6	5	108*	100*	51*	70*
